Source: PubChem (several laboratories)
C-LANA FP: inhibitors of KSHV C-LANA binding to DNA, primary screen, biochemical, fluorescence polarization, FAM-LBS DNA, MBP-C-LANA, single point | inhibition, % at 9 µM | AID 504423, 2011 | 340,000 tested, 0.078% active;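 active = highest replicate inhibition at or above 60% at 9 µM, even if other replicates fall short; inactive = all replicates below 60% inhibition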;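 also: 0% = neutral control wells and 100% = 4 µM acridine orange control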
Keap1-Nrf2 PPI: Keap1-Nrf2 protein-protein interaction inhibitors, primary screen, biochemical, fluorescence polarization, single point; Kelch-like ECH-associated protein 1 (Homo sapiens), Q14145; Keap1 Kelch-Nrf2 peptide fluorescence polarization, 1536-well; inhibition, % at 9.4 µM; 340,000 tested, 0.15% active; in the data active = inhibition above about 12%;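 also: human Keap1 Kelch domain with fluorescein labeled Nrf2 9mer peptide probe; 0% = neutral control wells and 100% = peptide positive control; higher means more block of Keap1 binding to Nrf2 peptide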
eLon inh: inhibitors of E. coli Lon protease, primary screen, biochemical, fluorescence polarization | P0A9M0 | purified E. coli Lon protease | inhibition, % at 7.94 µM | 360,000 tested, 0.42% active | AID 602123, 2011; in the data active = inhibition above about 13%, passing the limit was not always enough;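 also: 0% = enzyme with probe and DMSO and 100% = no enzyme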
Cardiac RTF inh: cardiac RTF calcium sensitivity inhibitors, primary screen, biochemical, IANBD-TnC fluorescence, EC70 calcium | 340,000 tested, 0.12% active | Troponin I, cardiac muscle (Homo sapiens) + Troponin T, cardiac muscle (Homo sapiens) + … | IANBD-labeled cardiac RTF, Ca2+ fluorescence | inhibition, % at 7.15 µM | AID 493244, 2011;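 active = inhibition above the mean inhibition of all tested compounds plus 3 SD, cut at about 17% in these data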;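 also: assay run at fixed EC70 calcium of 1.6 mM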
LANA-H2A inh: blockers of LANA interaction with H2A/H2B – biochemical, FP readout, HTS, primary screen | Protein LANA1 (Human herpesvirus 8 type P (isolate GK18)), Q9QR71 | cell-free LANA-H2A/H2B peptide, fluorescence polarization | inhibition, % (no concentration beside the values) | 320,000 tested, 0.6% active | AID 2629, 2010; in the data active = inhibition mostly above about 10%, no sharp cut-off; inactive = mostly below about 6.7%
cardiac RTF act: cardiac RTF calcium sensitivity activators, primary screen, biochemical, IANBD-TnC fluorescence, EC20 calcium; 340,000 tested, 0.24% active; activation, % at 7.2 µM; Troponin I, cardiac muscle (Homo sapiens) + Troponin T, cardiac muscle (Homo sapiens) + …; IANBD-labeled TnC RTF fluorescence at EC20 calcium; 0% EC20 calcium, 100% full calcium;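 active = activation above the mean over all tested compounds plus 3 SD, cut at about 30% in these data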;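 also: rise in fluorescence read as greater calcium sensitivity of cardiac thin filaments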
* hit, by the source's call; i = inactive; . = no result given; + = active, no number; ! = a repeat was not active. A selection: hits, their analogues and other compounds. The true share with any hit is near 1.3%.

SMILES	C-LANA FP	Keap1-Nrf2 PPI	eLon inh	Cardiac RTF inh	LANA-H2A inh	cardiac RTF act
COc1ccc(CC(NC(C)=O)C(=O)NC2CCN(c3nnnn3-c3ccccc3)CC2)cc1OC (stereo unspecified)	.	.	.	.	2	.
O=C(COC(=O)COc1ccc(Cl)cc1)Nc1ccc(N2CCOCC2)cc1	1	1	2	1	-1	2
COc1ccc(C(C)=O)c(Oc2cc(NN3CCCCC3)c([N+](=O)[O-])cc2[N+](=O)[O-])c1	-1	-2	5	1	-2	-1
CC(=O)NCCc1c(C)n(Cc2ccccc2)c2ccccc12	-4	5	1	-5	4	1
Cc1nc2nc[nH]n2c(=O)c1CCOC(=O)c1ccccc1F	-1	2	0	1	10*	2
O=C(Nc1ccccc1)OCC(CN1CCCCC1)OC(=O)Nc1ccccc1 (stereo unspecified)	1	-3	1	10	-5	3
O=C(CN1CCN(c2ccccn2)CC1)Nc1cccc(S(=O)(=O)N2CCOCC2)c1	0	-3	-4	5	26*	0
Cc1cc(C(=O)N2CCCC(C(=O)c3cccc(C(F)(F)F)c3)C2)nc(C)n1 (stereo unspecified)	1	-1	0	-4	14*	0
COc1cc(/C=C/C(=O)OCC(=O)N2CCc3ccccc32)cc(OC)c1OC	.	.	-14	.	.	.
Cc1cn([C@H]2C[C@H](N=[N+]=[N-])[C@@H](CO)O2)c(=O)[nH]c1=O	0	-2	-8	7	15*!	6
Cc1cccc(-c2nc3c(c(SCC(=O)N4CCOCC4)n2)Cc2c(CO)cnc(C)c2O3)c1	-1	-4	4	6	18*	-5
CCOC(=O)/C(=C\C=C1/Sc2cc(OCC)c(OCC)cc2N1CC)C(C)=O	-116	-454	i	i	-24	516*
Cc1cccc(Nc2ccccc2C(=O)O)c1C	1	-1	-3	6	2	1
COc1ccc(C(CC(=O)NCC(OC)OC)NS(=O)(=O)c2ccc(Cl)cc2)cc1 (stereo unspecified)	0	0	10	1	2	-3
COC(=O)N/N=C/c1cccc(OCCSc2ccc(Cl)cc2)c1	0	-5	11	-11	1	2
CCCCn1c(N)c(N(CCC(C)C)C(=O)COC(=O)c2ccc3ccccc3c2)c(=O)[nH]c1=O	1	-4	-1	-2	.	-4
CCCCN(C(=O)CSc1nnc(-c2ccccc2OC)n1C)c1c(N)n(Cc2ccccc2)c(=O)[nH]c1=O	1	-6	6	3	+	-2
CC(=O)NCCC1CCN(C(=O)C2CCC(=O)N(C3CCCC3)C2)CC1 (stereo unspecified)	1	-1	-3	-5	4	-5
CCC1(C)Cc2c(C#N)c(N)sc(=S)c2CO1 (stereo unspecified)	1	-6	10	-7	1	12
CCN(CC)CCOC(=O)C1(c2ccccc2)CCCC1	2	-5	-2	5	36*	-4
COc1ccc2c(c1)C(c1ccccc1)NC(=O)C2 (stereo unspecified)	0	-3	5	-4	0	-10
COc1ccc(OC)c(/C=C/C(=O)OCC(=O)c2c(N)n(C)c(=O)n(C)c2=O)c1	-1	-2	2	-7	-2	0
COc1ccccc1CCN=C(N)NS(=O)(=O)c1ccc(F)cc1	-2	0	-5	1	0	6
O=C(CCSCc1ccc(Cl)cc1)NCc1cccnc1	-1	-7	3	-2	+	1
CCN(CC)S(=O)(=O)c1ccc(N2CC(C(=O)NCCc3ccc(Cl)cc3)CC2=O)cc1 (stereo unspecified)	0	-4	-1	-5	+	0
SMILES	C-LANA FP	Keap1-Nrf2 PPI	eLon inh	Cardiac RTF inh	LANA-H2A inh	cardiac RTF act
O=C(c1cccc2ccccc12)N1CCCCC1	-1	-4	1	-8	11*	3
C/C=C/C1=CC(=O)C[C@H](c2ccc(F)cc2)C1	1	0	-2	6	7	0
COCCCNC(=O)Cn1cnc2c(OCc3ccccc3)ncnc21	0	-2	2	-5	194*	4
O=C(NCc1cccc(Cl)c1)c1ccc2c(c1)SC1=NS(=O)(=O)CCN12	1	-2	-4	2	16*	0
CCOC(=O)C1=C(O)/C(=C/c2ccc(-c3ccccc3C(=O)O)o2)SC1=Nc1ccc(C)cc1	4	-35	-98	-19	.	1
O=C(O)C1Nc2c(Cl)cc(Cl)c(Cl)c2C2C=CCC12 (stereo unspecified)	1	-1	-13	2	0	-3
CS(=O)(=O)Oc1ccc2c(c1)O/C(=C\c1cccnc1)C2=O	-2	1	7	-3	2	1
N#Cc1ccc(C#Cc2ccc3oc4ccccc4c(=O)c3c2)cc1	0	1	6	-2	25*	10
O=[N+]([O-])c1nn(-c2ccc3c(c2)OCCO3)n(O)c1=NCc1ccc(F)cc1	0	4	3	-11	3	-10
COc1ccc(/C=C2\Oc3cc(OC(=O)N4CCOCC4)ccc3C2=O)cc1	1	-4	-8	-6	3	2
CC(=O)c1c(C)[nH]c(C(=O)OCc2ccccc2)c1C	9	-3	-2	2	6	4
Cc1ccc(Nc2nc(N3CCOCC3)nc(N3CCOCC3)n2)cc1	2	-3	-3	1	-2	1
O=C(Cn1c(=O)cnc2ccccc21)Nc1cccc(S(=O)(=O)N2CCOCC2)c1	-1	-4	-10	3	26*	-6
N=c1c(S(=O)(=O)c2ccc(Cl)cc2)cc2c(=O)n3ccccc3nc2n1C1CCCCC1	11	25*	-7	2	3	-2
CCOC(=O)C1C(=O)C=C(/C=C/c2ccc(N(C)C)cc2)CC1c1ccccc1 (stereo unspecified)	-1	-2	-164	-214	-9	108*
O=C(CN1C(=O)C2CC=CCC2C1=O)NCc1ccc2c(c1)OCO2 (stereo unspecified)	0	-4	-6	3	1	-2
COc1ccc(N(CC(=O)Nc2cccc(C(C)=O)c2)S(=O)(=O)c2ccc(NC(C)=O)cc2)cc1	0	-5	1	-1	0	-5
O=C(NC1CCCCC1)N1CCN(S(=O)(=O)c2ccc(F)cc2)CC1	0	-2	-8	9	17*	10
Cc1nn(S(=O)(=O)c2ccc(Cl)cc2)c(C)c1Sc1ccc([N+](=O)[O-])cc1	0	8	3	1	12*	1
CCNc1ccc(S(=O)(=O)N(C)C)cc1NCC(=O)Nc1ccccc1Cl	1	2	-5	-10	4	-3
